These results are taken from PubChem BioAssay.

Each structure is given as a SMILES string.

The experiment is described as follows: basal HepG2 mitochondrial membrane potential changes, profiling panel, cell-based, JC-1 fluorescence, 24 h, 100 nL compound (AID 1167). Further: test concentration not given here. The conditions noted are these: higher = more signal.
`CCOc1cc(C(O)C2C=CC3C(=O)NC(=O)C3N2Nc2ccccn2)ccc1O` (stereo not given): the z-score is -1.87. `Cc1cc(C)c(C(O)C2C=CC3C(=O)N(c4ccccc4)C(=O)C3N2Nc2ccccc2)c(C)c1` (stereo not given) had a z-score of -1.21. In turn, `CCCC=C(CCC)[C@@H](NS(=O)(=O)c1ccccc1)c1ccc(C(F)(F)F)cc1` yielded a z-score of -3.56. `COCCCNC(=O)[C@@]1(Cc2ccccc2)COC(c2ccc(OCCCO)cc2)=N1` gave a z-score of -1.11.

With `C[C@@]1([C@@H](NC(=O)c2cccs2)c2ccc(-c3ccccc3)cc2)C[C@H]1C1CCCCC1`, the z-score was -0.734.

In the case of `COc1ccc(C#Cc2ccc3c(c2)[C@]2(C(=O)N3)[C@H](c3ccc(OCCO)cc3)N3[C@H](c4ccccc4)[C@H](c4ccccc4)OC(=O)[C@H]3[C@@H]2C(=O)N2CCN(c3ncccn3)CC2)cc1`, the z-score is -0.851. `CC(C)C[C@@H]1NC(=O)[C@@H]2C[C@H](C(=O)NCc3ccc(F)cc3)[C@H](c3ccc(O)cc3)N2C1=O` displayed a z-score of 1.07. As for `CCCN1C(=O)[C@@H]2Cc3c([nH]c4ccccc34)[C@@H](c3cccc(O)c3)N2C1=O`, the z-score is -1.45. As to `COC(=O)[C@@]1(Cc2ccc(OC)cc2)[C@H]2c3cc(C(=O)N4CCCC4)n(CCc4ccc(O)c(OC)c4)c3C[C@H]2CN1C(=O)c1ccccc1`, the z-score is -0.851. `C=CC[C@]1(C(=O)NCC(O)CO)N=C(c2ccc(OCCCO)cc2)O[C@H]1c1ccccc1N=[N+]=[N-]` (stereo not given in full) yielded a z-score of -0.285. For `COc1ccc([Si](C)(C)[C@@H]2[C@@H](CCO)O[C@]3(C(=O)N(Cc4ccc(N5C(=O)c6ccccc6Oc6ccccc65)cc4)c4ccccc43)[C@H]2C)cc1`, the z-score is -0.42. `COC(=O)[C@@]1(Cc2ccccc2N=[N+]=[N-])N=C(c2ccc(OCCCO)cc2)O[C@H]1c1ccccc1` gave a z-score of -3.13.

The compound `C=C(COC)/C(=C/C[C@@H](OC(=O)c1ccncc1)c1cccc(OCCO)c1)c1cc(C(=O)OC)ccc1OC` gave a z-score of 1.37.

In the case of `COCCCNC(=O)[C@]1(Cc2ccccc2)N=C(c2ccc(OCCCO)cc2)O[C@@H]1c1ccccc1N=[N+]=[N-]`, the z-score amounted to 1.29. For `Cc1ccccc1C(O)C1C=CC2C(=O)N(C)C(=O)C2N1Nc1ccc([N+](=O)[O-])cc1[N+](=O)[O-]` (stereo not given), the z-score was -1.57.

With `CCCCCCCCCCC(O)C1C=CC2C(=O)NC(=O)C2N1Nc1ccccn1` (stereo not given), the z-score is -3.82.

For `Cc1ccc(S[C@]2(C(=O)O)CC(=O)N(C3CCCCC3)[C@@H]2c2ccc(CO)cc2)cc1`, the z-score stood at 0.318. For `CC(C)c1ccc(NN2C(C(O)c3ccccn3)C=CC3C(=O)N(c4ccccc4)C(=O)C32)cc1` (stereo not given), the z-score is -0.357.

The compound `COc1ccc(C(=O)Nc2ccc(CN3C(=O)[C@@]4(O[C@@H](CC(=O)N5Cc6ccccc6C[C@H]5CO)[C@H]([Si](C)(C)c5ccc(OC)cc5)[C@H]4C)c4ccccc43)cc2)cc1` yielded a z-score of 0.489.

`CCOC(=O)C[C@H]1[C@H](OC(=O)c2cc3ccccc3oc2=O)[C@@H](NC(=O)c2ccc3ccccc3n2)c2cc(OCCCO)ccc2N1C(=O)c1ccc2ccccc2n1` gave a z-score of 0.082. For `COC(=O)[C@]1(Cc2ccccc2CN=[N+]=[N-])N=C(c2ccc(OCCCO)cc2)O[C@@H]1c1ccccc1`, the z-score was -1.05.

For `COC(=O)[C@@]1(Cc2ccccc2)[C@H]2c3cc(C(=O)N4CCCC4)n(Cc4ccccc4)c3C[C@H]2CN1C(=O)c1ccccc1`, the z-score worked out at 0.106. The compound `O=C1c2ccccc2C(=O)C2CC([C@H]3Oc4ccccc4S(=O)(=O)N4CCC[C@@H]34)=CCC12` (stereo not given in full) registered a z-score of 0.786. `CCOC(=O)C1=CC[C@@H](c2cccc(Br)c2)N(S(=O)(=O)c2ccc(C)cc2)[C@H]1c1ccc([N+](=O)[O-])cc1` displayed a z-score of 1.45. Under `C#CCOC(=O)N[C@H](C=CCCCC)c1ccccc1` stands 1.47. Under `COCCOC(=O)N1C(=O)[C@@]2(c3ccccc31)[C@H](c1ccccc1OCCO)N1[C@H](c3ccccc3)[C@H](c3ccccc3)OC(=O)[C@H]1[C@@H]2C(=O)N1CCc2cc(OC)c(OC)cc2C1` stands 0.822; under `CN1C(=O)C2C=CC(C(O)c3cccc4ccccc34)N(NC(=O)OC(C)(C)C)C2C1=O` (stereo not given), -2.24; under `CN(C)C(=O)[C@@]1(Cc2ccccc2N=[N+]=[N-])N=C(c2ccc(OCCCO)cc2)O[C@H]1c1ccccc1N=[N+]=[N-]`, 1.45.

The compound `[N-]=[N+]=Nc1ccccc1[C@@H]1OC(c2ccc(OCCCO)cc2)=N[C@]1(CCS(=O)(=O)c1ccccc1)C(=O)NCc1ccccc1` came in with a z-score of 0.136. Under `CC(C)C(CO)N1C(=O)[C@@H]2[C@H]3C(=O)OCC=C[C@H]3OC23C=CCN(CCN2CCOCC2)C(=O)[C@@H]13` (stereo not given in full) stands -0.982.
